PubChem BioAssay (EPA / NIEHS)
Where “and” joins values, the source holds several entries; their conditions need not be identical. Identical values can stand only once. The source holds several records for some structures; these can differ, active in one and inactive in another. Calls of active or inactive are those of the source. The calls were made as follows: active = hit-call score of the fitted dose curve at least 0.9, where 1 is the maximum; inactive = score below 0.9.

Experiments:
[1] = ATG_E_Box_CIS: Attagene CIS-FACTORIAL HepG2 Assay for human Enhancer Box (E-box) (AID 2282936); conditions: HepG2 E-box cis-reporter transcription, actives raise or lower the signal
Outline: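 Fluorescent reporter fragments separated by capillary electrophoresis gave the signal; mRNA came from HepG2 cells transfected with cis-element reporters and treated 24 h. Curves fitted bidirectionally relative to DMSO controls.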

[2] = ATG_M_61_CIS: Attagene CIS-FACTORIAL HepG2 Assay for M61 Transcription Factor (Internal Marker) (AID 2282937); conditions: HepG2 Attagene CIS-FACTORIAL M61 internal marker reporter; actives raise or lower the signal
Outline: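 HepG2 cells transiently transfected with multiplexed cis-promoter reporter units reporting endogenous transcription factor activity, measured 24 h after dosing. Reporter mRNA quantified by RT-PCR and capillary electrophoresis; bidirectional fit against DMSO baseline.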

[3] = ATG_EGR_CIS: Attagene CIS-FACTORIAL HepG2 Assay for human Early Growth Response 1 (EGR1) (AID 2282938); conditions: HepG2 Attagene CIS-FACTORIAL EGR reporter mRNA; actives raise or lower the signal
Outline: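 HepG2 cells transiently transfected with cis-element-driven multiplexed reporter units, dosed for 24 h. EGR1-element reporter mRNA quantified by RT-PCR, 6-FAM labelling, HpaI digestion and capillary electrophoresis; bidirectional fit versus DMSO.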

[4] = ATG_M_19_CIS: Attagene CIS-FACTORIAL HepG2 Assay for M19 Transcription Factor (Internal Marker) (AID 2282939); conditions: HepG2 Attagene CIS-FACTORIAL M19 internal marker reporter; actives raise or lower the signal
Outline: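 HepG2, MRTU transient transfection, 24 h dosing. Total RNA → RT-PCR → 6-FAM primer extension → HpaI digest → CE fluorescence. Bidirectional curve fit, DMSO negative control.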

[5] = ATG_ERE_CIS: Attagene CIS-FACTORIAL HepG2 Assay for Estrogen Response Element (ERE) (AID 2282940); conditions: HepG2 ERE cis-reporter, Attagene RNA transcript; actives raise or lower the signal
Outline: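 After a 24 h chemical treatment, RNA from reporter-transfected HepG2 cells is reverse-transcribed, PCR-amplified and fluorescently labelled. Fragments separated by capillary electrophoresis give reporter signal; DMSO serves as negative control.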

[6] = ATG_Ets_CIS: Attagene CIS-FACTORIAL HepG2 Assay for human Erythroblast Transformation Specific (ETS) (AID 2282941); conditions: HepG2 ETS cis-reporter transcription, actives raise or lower the signal
Outline: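 Cis-regulated reporter mRNA induction in HepG2 (transient transfection), 24 h exposure, RT-PCR plus capillary electrophoresis detection; DMSO serves as negative control and baseline.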

[7] = target: Hepatocyte nuclear factor 3-beta (Homo sapiens) (UniProt Q9Y261); assay: ATG_FoxA2_CIS: Attagene CIS-FACTORIAL HepG2 Assay for human Forkhead box A2 (FOXA2) (AID 2282942); conditions: HepG2 cis-reporter transcription factor activity, 24 h; actives raise or lower the signal
Sequence of Hepatocyte nuclear factor 3-beta (Homo sapiens) (Q9Y261 whole entry, looked up): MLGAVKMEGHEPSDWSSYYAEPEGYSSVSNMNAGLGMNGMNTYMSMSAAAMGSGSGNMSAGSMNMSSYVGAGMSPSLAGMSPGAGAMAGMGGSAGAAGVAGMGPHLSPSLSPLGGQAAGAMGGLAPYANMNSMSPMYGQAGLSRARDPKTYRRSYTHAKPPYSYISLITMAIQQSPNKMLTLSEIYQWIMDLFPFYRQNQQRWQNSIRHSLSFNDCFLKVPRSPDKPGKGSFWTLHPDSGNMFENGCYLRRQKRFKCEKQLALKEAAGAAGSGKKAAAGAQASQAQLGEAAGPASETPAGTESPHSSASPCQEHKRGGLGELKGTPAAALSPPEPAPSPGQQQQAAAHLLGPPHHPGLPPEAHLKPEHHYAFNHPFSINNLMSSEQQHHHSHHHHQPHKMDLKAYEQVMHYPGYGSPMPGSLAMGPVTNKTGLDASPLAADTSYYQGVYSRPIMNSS
Outline: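 HepG2 transiently transfected with a multiplexed cis-promoter reporter library read endogenous FOXA2 activity. After 24 h compound exposure, reporter mRNA was quantified by RT-PCR, HpaI digestion and capillary electrophoresis. Bidirectional fit against DMSO.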

[8] = ATG_FoxO_CIS: Attagene CIS-FACTORIAL HepG2 Assay for human Forkhead box O (FoxO) (AID 2282943); conditions: HepG2 Attagene cis-reporter, FoxO element, mRNA; actives raise or lower the signal
Outline: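 HepG2, transient MRTU transfection (cis element, endogenous TFs). Dose 24 h. TriZol RNA → oligo(dT) RT → PCR → 6-FAM primer extension → HpaI cut → CE. Gain/loss vs DMSO.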

[9] = ATG_GATA_CIS: Attagene CIS-FACTORIAL HepG2 Assay for human GATA Binding Protein (AID 2282944); conditions: HepG2 GATA cis-element reporter, Attagene multiplex mRNA; actives raise or lower the signal
Outline: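 Cells: HepG2, transiently transfected with cis-regulated reporter transcription units. Exposure: 24 h. Detection: RT-PCR plus capillary electrophoresis of FAM-labeled fragments. Analysis: bidirectional, DMSO as baseline.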

[10] = ATG_GLI_CIS: Attagene CIS-FACTORIAL HepG2 Assay for human Zinc Finger Protein GLI1 (AID 2282945); conditions: HepG2, Attagene cis-factorial reporter mRNA, GLI element; actives raise or lower the signal
Outline: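 Bidirectional curve fits relative to DMSO, using reporter mRNA levels from RT-PCR plus capillary electrophoresis. Cells were HepG2 transiently carrying cis-regulated reporter constructs, harvested 24 h after dosing.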

Measured: AC50

O=c1[nH]sc2ccccc12
inactive: all assays above

CC(C)(c1cc(Br)c(O)c(Br)c1)c1cc(Br)c(O)c(Br)c1
inactive: [1] | [2] | [4] | [6] | [7] | [8] | [9]
active: [3] 47.1 µM and 37.6 µM | [8] 58 µM | [9] 58.1 µM | [10] 49.8 µM and 50.8 µM

Cc1oc2c(NC(=O)c3c(Cl)cccc3Cl)cccc2c1C(C)(C)O
active: [3] 47.6 µM | [7] 27.3 µM
inactive: all other assays above

COCC(C)OCC(C)OCC(C)O (configuration not stated)
inactive: all assays above

O=C(O)Cc1cc(I)c(Oc2ccc(O)c(I)c2)c(I)c1
not listed: [5]
inactive: all other assays above

O=c1ccc2ccccc2o1
inactive: all assays above

O=C=NCCCCCCN=C=O
inactive: all assays above

O=c1c(-c2ccc(O)cc2)coc2cc(O)cc(O)c12
not listed: [5]
inactive: all other assays above

Cc1ccc(C(C)C)cc1
inactive: all assays above

C[C@]12CC[C@@H]3c4ccc(O)cc4CC[C@H]3[C@@H]1CCC2=O
not listed: [5]
inactive: all other assays above

CCO[Si](CCCNC(N)=O)(OCC)OCC
inactive: all assays above

CC(O)CC(C)(C)O (configuration not stated)
active: [8] 0.0124 µM
inactive: [1] | [2] | [3] | [4] | [6] | [7] | [8] | [9] | [10]

CCCCCCCCCC(=O)O
not listed: [5]
inactive: all other assays above

CC(C)(C)c1csc(-c2cc3cc(OCc4ccccc4CC(=O)O)ccc3o2)n1
active: [3] 14.4 µM
inactive: all other assays above

c1ccc(C[n+]2cccc3ccccc32)cc1
active: [5] 74.1 µM
inactive: all other assays above

Cc1occc1C(=O)Nc1ccc(C(=O)N2CCC(F)(F)/C(=C\C(=O)N3CCC(N4CCCCC4)CC3)c3ccccc32)cc1
active: [1] 27.4 µM | [3] 34.5 µM | [6] 55.9 µM | [7] 34.5 µM | [9] 46.7 µM
inactive: [2] | [4] | [5] | [8] | [10]

CC1(C)NC(=O)N(c2ccc([N+](=O)[O-])c(C(F)(F)F)c2)C1=O
not listed: [5]
inactive: all other assays above

Oc1ccccc1
not listed: [5]
inactive: all other assays above

CCCCCCCCN(C)CCCCCCCC
active: [5] 30.2 µM
inactive: all other assays above

Cc1c2ccccc2c(C)c2c1ccc1ccccc12
active: [1] 8.32 µM | [4] 33.4 µM | [5] 3.55 µM
inactive: all other assays above

CCCCOC(=O)CC(CC(=O)OCCCC)(OC(C)=O)C(=O)OCCCC
not listed: [5]
inactive: all other assays above

COc1cc(C(=O)NC2CCN(C)CC2)ccc1Nc1ncc2c(n1)N(C1CCCC1)CC(F)(F)C(=O)N2C
active: [3] 2.26 µM | [6] 1.55 µM | [8] 3.63 µM
inactive: all other assays above

O=C(O)c1ccccc1C(=O)OCc1ccccc1
inactive: all assays above

O=CCCCC=O
inactive: all assays above

Cc1ccc2oc(CN(Cc3ccccc3)C(=O)Nc3c(F)cc(F)cc3F)c(-c3ccc(Cl)cc3)c2c1
inactive: all assays above

c1ccc2n[nH]nc2c1
not listed: [5]
inactive: all other assays above

CC[C@@H]1C[C@H](N(Cc2cc(C(F)(F)F)cc(C(F)(F)F)c2)C(C)=O)c2cc(C(F)(F)F)ccc2N1C(=O)OC(C)C
inactive: all assays above

O=C(O)c1ccccc1-n1cc(C(=O)O)c(=O)c2cc(Nc3c(F)cc(F)cc3Cl)c(Cl)cc21
inactive: all assays above

O=C1O[C@H]([C@@H](O)CO)C(O)=C1O
not listed: [5]
inactive: all other assays above

CCCCCCCCCCCC[N+](C)(C)C
active: [1] 33.4 µM and 22.5 µM
not listed: [5]
inactive: all other assays above

CCN(Cc1cccnc1)C(=O)c1cccc(Cl)c1[C@]1(C)C(=O)N(Cc2ccc(OC)cc2OC)c2ccc(Cl)cc21
active: [3] 3.83 µM
inactive: all other assays above

CC/C(=C(/CC)c1ccc(O)cc1)c1ccc(O)cc1
not listed: [5]
inactive: all other assays above

CN1C(=O)CC[C@H]1c1cccnc1
not listed: [5]
inactive: all other assays above

CO[C@H]1/C=C/O[C@@]2(C)Oc3c(C)c(O)c4c(O)c(c(/C=N/N5CCN(C)CC5)c(O)c4c3C2=O)NC(=O)/C(C)=C\C=C\[C@H](C)[C@H](O)[C@@H](C)[C@@H](O)[C@@H](C)[C@H](OC(C)=O)[C@@H]1C
not listed: [5]
inactive: all other assays above

COc1ccc2cc(S(=O)(=O)N[C@H](CC(=O)N[C@H](Cc3ccc(CN4[C@H](C)CCC[C@@H]4C)cc3)C(=O)N(C)C(C)C)c3ccc4c(c3)OCO4)ccc2c1
active: [3] 11 µM
inactive: all other assays above

CCCCCCCCOC(=O)c1cc(O)c(O)c(O)c1
inactive: all assays above

Cc1ncc(CO)c(CO)c1O
not listed: [5]
inactive: all other assays above

O=C1c2ccccc2C(=O)N1CCc1noc(-c2ccc(CN3CCCCCC3)s2)n1
inactive: all assays above

CCCC(=O)OCCC(C)C
active: [6] 26.8 µM
inactive: all other assays above
